Laboratory results as given in the supplement of paper PMC9399229.
Values joined by “and” are separate entries in the source; they are usually repeats but may differ in a detail not shown here. Equal entries are not always repeated. Structures can show the parent of a compound that is named as a salt. Over roughly 1,900 compounds, “relative cell viability (CellTiter-Glo), compound plus cabozantinib, relative to the cabozantinib arm (arm median 1.05; reference not stated)” has its median near 1.1; the lowest 2% begin near 0.15. This is one part of a sample in which the lowest values are shown more often than they occur.

Each molecule was assayed on Hep3B (assay: relative cell viability (CellTiter-Glo), compound plus cabozantinib, relative to the cabozantinib arm (arm median 1.05; reference not stated) (fraction); higher = more viable cells (less growth inhibition)). Settings: cabozantinib 2 µM; 4 days.

Row | SMILES | relative cell viability
1 | O=C(NC[C@H](O)CN1CCc2ccccc2C1)c1cc(NC2COC2)ncn1 | 1.13
2 | OC[C@H]1OC(O)[C@H](O)[C@@H](O)[C@@H]1O (stereo not given in full) [Dextrose] | 1.01
3 | CC(C)CC(=O)Nc1n[nH]c2c1CN(C(=O)C1CCN(C)CC1)C2(C)C | 0.431
4 | Cc1nc(Nc2n[nH]c3c2CN(C(=O)N[C@H](CN(C)C)c2ccccc2)C3(C)C)c2sccc2n1 | 0.149
5 | CC1CC(OC(=O)C(O)c2ccccc2)CC(C)(C)C1 (stereo not given) [Cyclandelate] | 1.07
6 | O=C(NC1CCNCC1)c1n[nH]cc1NC(=O)c1c(Cl)cccc1Cl | 0.158 and 0.144
7 | O=C(NC1CCOCC1)c1ccc(-c2cc(-c3c[nH]nc3-c3ccccn3)ccn2)cc1 | 1.12
8 | NC(=O)Nc1cc(-c2cccc(F)c2)sc1C(=O)N[C@H]1CCCNC1 | 0.162
9 | C#C[C@]1(OC(C)=O)CC[C@H]2[C@@H]3CCC4=C[C@@H](OC(C)=O)CC[C@@H]4[C@H]3CC[C@@]21C [Ethynodiol diacetate] | 1.12
10 | N#Cc1c(Oc2ccc(F)c(NC(=O)Cc3cccc(C(F)(F)F)c3)c2)ccc2nc(NC(=O)C3CC3)sc12 | 0.227
11 | CCNC(=O)c1noc(-c2cc(Cl)c(O)cc2O)c1-c1ccc(OC)cc1 | 0.183
12 | CCCCc1nc2cc(/C=C/C(=O)NO)ccc2n1CCN(CC)CC [Pracinostat (SB939)] | 0.147
13 | CN(C)Cc1ccc(S(=O)(=O)n2ccc(/C=C/C(=O)NO)c2)cc1 [Resminostat] | 0.59
14 | COc1ccc(C(=O)CC(=O)c2ccc(C(C)(C)C)cc2)cc1 [Avobenzone] | 1.1
15 | O=C(NC[C@H](O)CO)c1ccncc1Nc1ccc(I)cc1F | 0.201
16 | Cn1cnc2c(F)c(Nc3ccc(Br)cc3F)c(C(=O)NOCCO)cc21 | 0.634
17 | O=C(NOCCO)c1ccc2cncn2c1Nc1ccc(I)cc1F | 0.133
18 | O=C(NOCC(O)CO)c1cc(Br)c(F)c(F)c1Nc1ccc(I)cc1F (stereo not given) | 0.87
19 | O=C(NOC[C@H](O)CO)c1ccc(F)c(F)c1Nc1ccc(I)cc1F | 0.183
20 | Cc1cc(C(=O)NOCCO)c(Nc2ccc(I)cc2F)n(C)c1=O | 0.141
21 | Cc1nc2c([nH]1)-c1ccccc1N(C(=O)c1ccc(NC(=O)c3ccccc3-c3ccccc3)cc1)CC2 [Conivaptan HCl] | 0.972
22 | CNC(=O)c1ccccc1Sc1ccc2c(/C=C/c3ccccn3)n[nH]c2c1 [Axitinib] | 0.715
23 | COCC[n+]1c2c(n(Cc3cnccn3)c1C)C(=O)c1ccccc1C2=O [YM155 (Sepantronium Bromide)] | 0.129
24 | O=C(c1cncc(Br)c1)N1CCC(N2CCCC2)CC1 | 1.16
25 | COc1cc2c(cc1O)CC[C@@H]1[C@@H]2CC[C@]2(C)[C@@H](O)CC[C@@H]12 [2-Methoxyestradiol (2-MeOE2)] | 1.06
